Assay results reported in PubChem BioAssay (Tox21).
Calls of active or inactive are those of the source. A call without a number means that no potency is given here. Calls follow the shape of the full dose curve.

These compounds were tested against Acetylcholinesterase (Homo sapiens) (UniProt P22303) (assay: Acetylcholinesterase (AChE) small molecule antagonists: enzyme-based qHTS assay with human liver microsomes (AID 1347399; also: nearly all actives have a fitted effect of over 60% in size)). Conditions: Potency: qHTS inhibition; outcome: qHTS inhibition; series mostly up to 115 µM.
Sequence of Acetylcholinesterase (Homo sapiens) (P22303 whole entry, looked up): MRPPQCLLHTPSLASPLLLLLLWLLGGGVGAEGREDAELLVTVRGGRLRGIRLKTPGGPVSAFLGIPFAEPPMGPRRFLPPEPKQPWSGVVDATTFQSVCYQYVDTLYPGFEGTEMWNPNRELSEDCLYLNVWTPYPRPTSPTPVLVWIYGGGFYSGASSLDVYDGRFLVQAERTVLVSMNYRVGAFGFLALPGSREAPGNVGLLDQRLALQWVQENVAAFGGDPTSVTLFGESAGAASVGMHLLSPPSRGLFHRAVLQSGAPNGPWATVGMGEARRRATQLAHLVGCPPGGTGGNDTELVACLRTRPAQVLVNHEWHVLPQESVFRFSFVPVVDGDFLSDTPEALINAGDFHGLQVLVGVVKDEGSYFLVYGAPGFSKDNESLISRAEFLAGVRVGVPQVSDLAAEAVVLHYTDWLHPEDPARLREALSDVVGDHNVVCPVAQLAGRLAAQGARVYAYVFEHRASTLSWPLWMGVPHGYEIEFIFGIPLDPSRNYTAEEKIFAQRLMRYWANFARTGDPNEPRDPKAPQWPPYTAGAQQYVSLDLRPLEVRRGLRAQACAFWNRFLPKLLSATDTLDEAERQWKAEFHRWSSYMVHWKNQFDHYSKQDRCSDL
How it was run: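 Recombinant human AChE (50 mU/mL in the enzyme mix) and human liver microsomes (0.25 mg/mL final) were preincubated with compound and NADPH (0.25 mg/mL final) for 30 min at 37 C. Acetylthiocholine/DTNB was then added; thiocholine was read colorimetrically after 10 min at room temperature.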

SMILES | Potency | activity change, negative = inhibition | outcome
CCCCCCCCCCCCN(CCO)CCO | inactive | – | –
N#CSc1ccc(N)c([N+](=O)[O-])c1 | inactive | – | –
CCC(Cc1ccccc1)(C(=O)c1ccc(N2CCOCC2)cc1)N(C)C (centres undefined) | inactive | – | –
C[n+]1ccn(Cc2ccccc2)c1 | inactive | – | –
Nc1cc(C(Cl)=C(Cl)Cl)c(S(N)(=O)=O)cc1S(N)(=O)=O | inactive | – | –
O=C1CC2(CCCC2)CC(=O)N1CCCCN1CCN(c2ncccn2)CC1 | inactive | – | –
COc1ccc2cc1Oc1ccc(cc1)C[C@H]1c3c(cc4c(c3Oc3cc5c(cc3OC)CCN(C)[C@@H]5C2)OCO4)CCN1C | inactive | – | –
COc1cc2c(Nc3ccc(Br)cc3F)ncnc2cc1OCC1CCN(C)CC1 | inactive | – | –
CCN(CC)CCCN(c1ccccc1)C1Cc2ccccc2C1 | inactive | – | –
O=C(CCCN1CCN(c2ccccn2)CC1)c1ccc(F)cc1 | inactive | – | –
CN1CCN(c2cc3c(nn2)Oc2ccccc2N3C)CC1 | – | 1.76% [at 23.6 µM] (inactive) | –
Cc1cc(-c2ccc(N=Nc3cc(S(=O)(=O)O)c4ccccc4c3N)c(C)c2)ccc1N=Nc1cc(S(=O)(=O)O)c2ccccc2c1N | inactive | – | –
S=C([S-])NCCNC(=S)[S-].[Mn+2] | inactive | – | –
NS(=O)(=O)c1cc2c(cc1C(F)(F)F)NCNS2(=O)=O | inactive | – | –
CCN(CC)CCNC(=O)c1ccc(NC(C)=O)cc1 | inactive | – | –
CN(C(=O)CCCOc1ccc2[nH]c(=O)ccc2c1)C1CCCCC1 | inactive | – | –
N#C/C(=C1/SC[C@@H](c2ccc(Cl)cc2Cl)S1)n1ccnc1 | inactive | – | –
NS(=O)(=O)c1cc2c(cc1Cl)NC(CC1CCCC1)NS2(=O)=O (centres undefined) | inactive | – | –
Clc1ccc2c(c1)CCc1cccnc1C2=C1CCNCC1 | inactive | – | –
O=C(OCC(O)CO)c1ccccc1Nc1ccnc2cc(Cl)ccc12 (centres undefined) | inactive | – | –

SMILES | Potency | activity change, negative = inhibition | outcome
CN1CCC(=C2c3ccccc3CCc3sccc32)CC1 | inactive | – | –
CCCCN(CCCC)CCCOC(=O)c1ccc(N)cc1 | inactive | – | –
NC(N)=N/N=C/c1c(Cl)cccc1Cl | inactive | – | –
O=C1C=CC(=O)N1 | inactive | – | –
C[C@@H]1CCC[C@H](C)N1CCCC(O)(c1ccccc1)c1ccccn1 (some centres undefined) | inactive | – | –
COc1ccc(-n2nc(C(F)F)cc2-c2ccc(S(C)=O)cc2)cc1 (centres undefined) | inactive | – | –
O=C1CC[C@H](C(=O)N2CCCCC2)N1 | inactive | – | –
Nc1nc2ccccc2n1Cc1ccc(F)cc1 | inactive | – | –
Cc1cc(=O)oc2cc(N(C)C)ccc12 | inactive | – | –
CCCC[P+](C)(CCCC)CCCC | inactive | – | –
O=[N+]([O-])c1cccc(S(=O)(=O)NCCNS(=O)(=O)c2cccc([N+](=O)[O-])c2)c1 | inactive | – | –
NC(=O)C(c1ccccc1)(c1ccccc1)[C@@H]1CCN(CCc2ccc3c(c2)CCO3)C1 | inactive | – | –
CN1CCN2c3ccccc3Cc3ccccc3C2C1 (centres undefined) | inactive | – | –
COCCOc1cc2cc(C(=O)NC3CCN(C(C)C)CC3)n(CC(=O)Nc3ccc(Cl)cn3)c2cn1 | inactive | – | –
Cc1ccc(O)c([C@H](CCN(C(C)C)C(C)C)c2ccccc2)c1 | inactive | – | –
CO/N=C1\CN(c2nc3c(cc2F)c(=O)c(C(=O)O)cn3C2CC2)CC1CN (centres undefined) | – | – | inactive
Oc1ccc(C(O)CNCCCCCCNCC(O)c2ccc(O)c(O)c2)cc1O (centres undefined) | inactive | – | –
Cc1nc2n(c(=O)c1CCN1CCC(c3noc4cc(F)ccc34)CC1)CCCC2 | inactive | – | –
C1CCC(C(CC2CCCCN2)C2CCCCC2)CC1 (centres undefined) | inactive | – | –
